Bioassay records: PubChem, Johns Hopkins Ion Channel Center
KCNQ2 pot: potentiators of rat KCNQ2 potassium channel; Potassium voltage-gated channel subfamily KQT member 2 (Rattus norvegicus), O88943; CHO-K1 KCNQ2, FluxOR thallium flux fluorescence; stronger effect = higher value; B-score at 10 µM; 310,000 compounds, 0.54% hits; AID 2239, 2010;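 active means fluorescence ratio B-score at least 3 SD of library B-scores, with initial fluorescence B-score within 3 of them, cut at about 5.3 in these data; same plate scores as AID 2156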;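 further: B-score of peak minus minimum over baseline fluorescence ratio after K+ and Tl+ stimulus; positive B-score means potentiation of KCNQ2 with more thallium influx and brighter signal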
KCNQ2 block: rat KCNQ2 potassium channel inhibitors, primary screen, cell-based, CHO-K1, FluxOR thallium flux, B-score | 310,000 compounds, 1.1% hits | 20 min; stronger effect = lower value | B-score at 10 µM;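 active means fluorescence ratio B-score at most minus 3 library SDs, with starting brightness B-score within 2 library SDs, cut at about -5.5 in these data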
KCNQ2 inh conf: rat KCNQ2 potassium channel inhibitors, confirmation, cell-based, thallium flux. shares compounds with KCNQ2 block. KCNQ2-expressing cells, inhibition; stronger effect = lower value. activity change, negative = inhibition, % at 10 µM. 1,000 compounds, 57% hits;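 further: 0% = vehicle wells and values are ratio percent relative to vehicle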
KCNQ1 spec: human KCNQ1 channel inhibition, counter-screen for KCNQ2 inhibitor project, cell-based, FluxOR thallium flux | shares compounds with KCNQ2 block | KCNQ1-expressing cells, FluxOR thallium flux fluorescence; stronger effect = lower value | activity change, negative = inhibition, % at 10 µM | 1,000 compounds, 15% hits;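 active means activity change at least 3 SD of negative controls below their mean in both duplicate wells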;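 further: CHO cells stably transfected with KCNQ1 and depolarized by potassium stimulus; peak minus minimum fluorescence over baseline after thallium addition; 0% = vehicle negative control and -100% = blank without thallium stimulus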
Target sequence (P51787 whole entry, looked up): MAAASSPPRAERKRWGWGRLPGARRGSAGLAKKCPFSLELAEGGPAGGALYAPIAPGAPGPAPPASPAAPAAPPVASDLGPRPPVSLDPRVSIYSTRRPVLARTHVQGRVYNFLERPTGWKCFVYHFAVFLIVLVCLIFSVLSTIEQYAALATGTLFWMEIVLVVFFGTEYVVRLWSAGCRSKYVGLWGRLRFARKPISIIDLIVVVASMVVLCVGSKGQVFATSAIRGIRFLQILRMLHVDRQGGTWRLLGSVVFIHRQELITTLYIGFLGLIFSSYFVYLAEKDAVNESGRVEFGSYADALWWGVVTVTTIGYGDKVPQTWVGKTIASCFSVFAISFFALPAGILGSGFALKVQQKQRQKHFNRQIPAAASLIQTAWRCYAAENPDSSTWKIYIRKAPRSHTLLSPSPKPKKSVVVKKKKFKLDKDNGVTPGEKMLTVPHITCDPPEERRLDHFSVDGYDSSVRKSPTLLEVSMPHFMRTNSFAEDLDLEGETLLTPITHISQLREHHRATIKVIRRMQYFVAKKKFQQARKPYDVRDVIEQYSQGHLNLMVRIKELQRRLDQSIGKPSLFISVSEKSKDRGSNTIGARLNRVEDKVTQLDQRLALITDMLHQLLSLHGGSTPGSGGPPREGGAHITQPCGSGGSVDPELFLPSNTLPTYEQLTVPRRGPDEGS
CHO Tl ctr: thallium flux change in parental CHO cells, counter-screen for KCNQ2 inhibitor project; activity change, % at 10 µM; stronger effect = lower value; 1,000 compounds, 14% hits; AID 493029, 2011; shares compounds with KCNQ2 block;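 further: 0% = vehicle negative controls with stimulus buffer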
KCNQ2 inh confirm: rat KCNQ2 channel inhibitors, confirmation, cell-based, automated patch clamp, single concentration | shares compounds with KCNQ2 block | KCNQ2-expressing cells, automated patch clamp current | calls only at 10 µM | 550 compounds, 49% hits | AID 588531, 2011
The depositor's hits bear a star; i = inactive; · = not tested or not shown; + = active, no number. Compounds with a hit are over-represented: about 1.6% of the library has one in this group of screens. Unless noted, how the calls were made is not given here.

SMILES	KCNQ2 pot	KCNQ2 block	KCNQ2 inh conf	KCNQ1 spec	CHO Tl ctr	others
CCc1cc(/C(Cc2csc(C)n2)=N/O)c(O)cc1O	-7.7	-7.7*	-38%*	-34%*	-28%*	KCNQ2 inh confirm=+
CCn1nc(NS(=O)(=O)c2ccc([N+](=O)[O-])cc2)c2cc3ccccc3nc21	0.03	i	·	·	·
c1cnc(N2CCN(Cc3c[nH]c4ccccc34)CC2)nc1	·	i	·	·	·
Cc1c(OC(C)C(=O)NCCCn2ccnc2)ccc2c3c(c(=O)oc12)CCC3 (stereo not given)	0.01	i	·	·	·
CN(C)c1ccc(/C=C2\C(=N)N3C(=NC2=O)Sc2cc(S(C)(=O)=O)ccc23)cc1	·	i	·	·	·
CCc1nc(C)cn1S(=O)(=O)c1ccc(Cl)c(Cl)c1Cl	·	i	·	·	·
CC(C)(C)c1nc(SCC(=O)NCc2ccco2)c2ccccc2n1	0.34	i	·	·	·
Cc1cc(C(F)(F)F)n2nc(-c3cnn(C)c3C(F)(F)F)c(Br)c2n1	0.59	i	·	·	·
CN(CC(=O)Nc1ccccc1Sc1ccccc1)C1CCCCC1	-6.7	-6.7*	-37%*	-35%*	-27%*	KCNQ2 inh confirm=i
O=C(Nc1cc(S(=O)(=O)N2CCCCC2)ccc1O)c1ccccc1NS(=O)(=O)c1ccc(F)c(F)c1	0.42	i	·	·	·
CSCCC(NC(=O)c1ccccc1Cl)C(=O)N1CCC1 (stereo not given)	0.67	i	·	·	·
COc1cc(/C=C/C(=O)N(Cc2ccccc2)c2ccccn2)cc(OC)c1OC	-7.9	-7.9*	-29%*	i	i	KCNQ2 inh confirm=+
Cc1cc(C)nc(CCNC(=O)c2cc(COc3c(C)cccc3C)on2)n1	0.21	i	·	·	·
COc1ccc2oc(C(=O)N3CCN(c4ncccn4)CC3)c(C)c2c1	0.12	i	·	·	·
CC(C)(C)c1ccc(CN(Cc2ccco2)Cc2nnnn2C2CCCC2)cc1	-12	-12*	-24%*	i	i	KCNQ2 inh confirm=i
COc1ccccc1N1CCN(c2nc(C)nc3c2oc2ccccc23)CC1	-6.9	-6.9*	i	i	i
COc1cc(-c2nnc(SCc3c(F)cccc3Cl)o2)cc(OC)c1OC	·	i	·	·	·
CNS(=O)(=O)c1ccc2ccccc2c1	·	i	·	·	·
O=C(CSCc1c(F)cccc1Cl)NCCSCc1ccco1	·	i	·	·	·
c1cc2c(cc1C1CCCCC1)c1c3n2CCCNC3CCC1 (stereo not given)	-12	-12*	-34%*	i	i	KCNQ2 inh confirm=i
Cc1ccc(-c2nn(-c3ccccc3)cc2CN(Cc2ccccc2)C(=O)c2ccco2)o1	-15	-15*	-47%*	-48%*	-50%*	KCNQ2 inh confirm=i
COc1ccccc1C1CC(c2cccs2)=Nc2ccccc2S1 (stereo not given)	·	i	·	·	·
COc1ccc(NC(=O)CN2C(=O)NC3(CC(C)CC(C)(C)C3)C2=O)cc1S(=O)(=O)N1CCCCC1 (stereo not given)	-8.9	-8.9*	i	i	i
CCN1C(=O)/C(=C\c2ccco2)C(C(=O)OC)=C1C	0.9	i	·	·	·
CC(C)CCN1C(Nc2ccccc2)=NC[C@@H]1Cc1ccccc1	·	i	·	·	·
SMILES	KCNQ2 pot	KCNQ2 block	KCNQ2 inh conf	KCNQ1 spec	CHO Tl ctr	others
CCN(CC)C(=O)c1ccc(NS(=O)(=O)c2ccc3[nH]c(=O)[nH]c3c2)cc1	·	i	·	·	·
COC(=O)Cc1c[nH]c2cccc(OCC(O)CN(Cc3ccc([N+](=O)[O-])cc3)C(C)(C)C)c12 (stereo not given)	-8.5	-8.5*	-20%*	i	i	KCNQ2 inh confirm=+
CC(CCc1ccc(O)cc1)NC1C2CC3CC(C2)CC1C3 (stereo not given)	0.58	i	·	·	·
O=C(c1ccco1)N(CCC(c1ccccc1)c1ccco1)Cc1ccc(F)cc1 (stereo not given)	-7.8	-7.8*	-46%*	-46%*	-42%*	KCNQ2 inh confirm=+
COc1ccccc1NC(=O)C(=O)c1cn(CC(=O)N2CCOCC2)c2ccccc12	0.32	i	·	·	·
CCOC(=O)N1CCc2c(sc3c2c(=O)n(Cc2ccccc2)c(=O)n3Cc2ccc(C)cc2)C1	-7.7	-7.7*	i	i	i
COc1ccc(C(=O)CCN2CCc3cc(OC)c(OC)cc3C2)cc1	-9.6	-9.6*	-32%*	i	i	KCNQ2 inh confirm=i
COCCNC(=O)c1c(CS(=O)(=O)c2ccccc2)noc1C(=O)NCc1ccccc1	0.33	i	·	·	·
COc1cc(CNCCO)cc(Cl)c1OCc1ccc(Cl)cc1Cl	-9.8	-9.8*	-41%*	-31%*	-31%*	KCNQ2 inh confirm=i
CSCCC(NC(=O)c1ccccc1Br)C(=O)N1CCC(C)CC1 (stereo not given)	-12	-12*	-36%*	-39%*	-30%*	KCNQ2 inh confirm=+
O=S(=O)(C/C(=C/CO)S(=O)(=O)c1ccccc1)c1ccccc1	-8	-8*	i	i	i
CN(CCCN1CCOCC1)C(=O)c1cc(COc2cccc(C(F)(F)F)c2)on1	·	i	·	·	·
O=c1cc(CSc2nc(NCc3ccccc3)c3ccccc3n2)nc2ccc(Cl)cn12	·	i	·	·	·
CN(Cc1ccno1)C(=O)CC1C(=O)NCCN1CC(c1ccccc1)c1ccccc1 (stereo not given)	·	i	·	·	·
O=C(N/C=C\c1ccccc1)NCc1ccc(Cl)cc1	-7	-7*	i	i	i
COc1cc([N+](=O)[O-])ccc1NC(=O)N1CCCCCC1	2	i	·	·	·
Cc1ccccc1CC1(CO)CCCN(C(=O)c2cccc(Cl)c2)C1 (stereo not given)	-6.8	-6.8*	-27%*	i	i	KCNQ2 inh confirm=i
COc1cccc(-c2cc(C(=O)Nc3ccccc3)c3ccccc3n2)c1	-9.1	-9.1*	i	i	i
CCOCCc1nnc(NC(=O)C2CC(=O)N(c3ccc(OCC)cc3)C2)s1 (stereo not given)	0.04	i	·	·	·
Cc1cc(OCc2cc(C(=O)N3CCCCCC3)no2)cc(C)c1Cl	·	i	·	·	·
O=[N+]([O-])c1cccc(/C=N\N2CCN(Cc3ccccc3Cl)CC2)c1	-7.3	-7.3*	i	i	i
CC1CCN(c2ccccc2NC(=O)c2ccc(F)cc2)CC1	-9.3	-9.3*	-17%*	i	i	KCNQ2 inh confirm=i
CC(C)(C)N1CC(c2nc3ccccc3n2Cc2ccc(Cl)cc2)CC1=O (stereo not given)	-7.1	-7.1*	-27%*	i	i	KCNQ2 inh confirm=+
O=C(Nc1cccc(C(F)(F)F)c1)c1ccc2nc(-c3ccco3)c(-c3ccco3)nc2c1	-8.5	-8.5*	-30%*	i	i	KCNQ2 inh confirm=+
O=C(NCC(c1cccs1)N1CCOCC1)c1ccccc1NS(=O)(=O)c1cc([N+](=O)[O-])ccc1Cl (stereo not given)	·	i	·	·	·
O=C(O)CCCC(=O)Nc1ccccc1Oc1ccccc1	·	i	·	·	·
N#CCCN(CCC#N)C(=O)C1c2ccccc2Oc2ccccc21	·	i	·	·	·
Cc1cc(C)c(-c2noc(C(=O)OC(C)(C)C)c2C(=O)OC(C)(C)C)c(C)c1	-10	-10*	i	i	i
Cc1nc(NC(=O)c2ccccc2)sc1-c1csc(Nc2cccc(F)c2)n1	0.54	i	·	·	·
COC(=O)c1c(NC(=O)c2ccc(C)c(S(=O)(=O)Nc3ccccc3C)c2)sc2c1CCCC2	·	i	·	·	·
